Reference: PubChem BioAssay (EPA / NIEHS)
Calls of active or inactive are those of the source. How the source made its calls: active means hit-call score of the fitted dose curve at least 0.9, where 1 is the maximum; inactive means score below 0.9.

Experiments:
Settings in all cases: mRNA level, 48 h; actives raise or lower the signal
[1] = read-out: Cytochrome P450 (CYP24A1), CYP24A1 (gene 1591); experiment: LTEA_HepaRG_CYP24A1: Life Technologies and Expression Analysis (LTEA) Assay for Cytochrome P450 (CYP24A1) using HepaRG (AID 2283478)
Procedure, shortened: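 Differentiated HepaRG cells, pre-cultured 48 h, were exposed in duplicate for 48 h in serum-free induction medium to 8 half-log concentrations (top 100 uM, 0.5% DMSO). CYP24A1 mRNA was quantified by TaqMan qRT-PCR, normalized to ACTB/GAPDH/POLR2A, fitted bidirectionally versus DMSO.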

[2] = read-out: Cytochrome P450 (CYP1A2), CYP1A2 (gene 1544); experiment: LTEA_HepaRG_CYP1A2: Life Technologies and Expression Analysis (LTEA) Assay for Cytochrome P450 (CYP1A2) using HepaRG (AID 2283479)
Procedure, shortened: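 Differentiated human HepaRG cells in serum-free induction medium were exposed in duplicate for 48 h to 8-point half-log concentrations up to 100 uM in 0.5% DMSO. CYP1A2 mRNA measured by qRT-PCR, normalized to ACTB, GAPDH, POLR2A; bidirectional fit vs DMSO.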

[3] = read-out: cysteine-aspartic acid protease (CASP8), CASP8 (gene 841); experiment: LTEA_HepaRG_CASP8: Life Technologies and Expression Analysis (LTEA) Assay for cysteine-aspartic acid protease (CASP8) using HepaRG (AID 2283480)
Procedure, shortened: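 Concentration-response in duplicate up to 100 uM (half-log steps, 0.5% DMSO) on differentiated HepaRG cultures for 48 h. Expression change of CASP8 mRNA is determined by TaqMan qRT-PCR with housekeeping-gene normalization.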

[4] = read-out: Cytochrome P450 (CYP2B6), CYP2B6 (gene 1555); experiment: LTEA_HepaRG_CYP2B6: Life Technologies and Expression Analysis (LTEA) Assay for Cytochrome P450 (CYP2B6) using HepaRG (AID 2283481)
Procedure, shortened: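 Differentiated HepaRG cells, serum-free induction medium, exposed 48 h in duplicate to 8-point half-log concentrations from 100 uM in 0.5% DMSO. CYP2B6 mRNA by qRT-PCR, normalized to ACTB, GAPDH, POLR2A; bidirectional fit versus DMSO.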

[5] = read-out: CYP2C8 (gene 1558); experiment: LTEA_HepaRG_CYP2C8: Life Technologies and Expression Analysis (LTEA) Assay for CYP2C8 using HepaRG (AID 2283483)
Procedure, shortened: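 This is a transcriptional endpoint in HepaRG cultures: 48 h exposure, highest concentration 100 uM. CYP2C8 mRNA is quantified by TaqMan qRT-PCR.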

[6] = read-out: CYP2C9 (gene 1559); experiment: LTEA_HepaRG_CYP2C9: Life Technologies and Expression Analysis (LTEA) Assay for CYP2C9 using HepaRG (AID 2283484)
Procedure, shortened: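 Eight-point concentration-response (highest 100 uM, half-log dilutions) in HepaRG cells for 48 h; CYP2C9 expression by qRT-PCR normalized to ACTB, GAPDH, POLR2A. Bidirectional fit, DMSO baseline.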

[7] = read-out: CYP2E1 (gene 1571); experiment: LTEA_HepaRG_CYP2E1: Life Technologies and Expression Analysis (LTEA) Assay for CYP2E1 using HepaRG (AID 2283485)
Procedure, shortened: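 CYP2E1 transcript measured by Fluidigm qRT-PCR against three housekeeping genes in human HepaRG cells treated 48 h (top 100 uM, half-log steps, 0.5% DMSO vehicle). Gain or loss fitted relative to DMSO baseline.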

[8] = read-out: Cytochrome P450 3A4 (Homo sapiens) (UniProt P08684); experiment: LTEA_HepaRG_CYP3A4: Life Technologies and Expression Analysis (LTEA) Assay for CYP3A4 using HepaRG (AID 2283487)
Procedure, shortened: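 In a human hepatic line (HepaRG), duplicate wells were treated 48 h with up to 100 uM chemical in half-log dilutions. Endpoint: CYP3A4 mRNA induction or loss relative to 0.5% DMSO vehicle, by qRT-PCR.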

[9] = read-out: DNA damage-inducible transcript 3 (DDIT3), DDIT3 (gene 1649); experiment: LTEA_HepaRG_DDIT3: Life Technologies and Expression Analysis (LTEA) Assay for DNA damage-inducible transcript 3 (DDIT3) using HepaRG (AID 2283488)
Procedure, shortened: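 DDIT3 transcript was quantified by qRT-PCR with ACTB/GAPDH/POLR2A normalization after 48 h chemical treatment of differentiated HepaRG cells in 0.5% DMSO. Dosing was eight-point, half-log, top 100 uM, duplicate wells. Curves fitted bidirectionally versus DMSO.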

[10] = read-out: Pro-epidermal growth factor (Homo sapiens) (UniProt P01133); experiment: LTEA_HepaRG_EGF: Life Technologies and Expression Analysis (LTEA) Assay for Epidermal growth factor (EGF) using HepaRG (AID 2283489)
Procedure, shortened: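 Differentiated human HepaRG cells, plated 48 h then switched to serum-free induction medium, were exposed for 48 h to test chemicals (8-point half-log series, top 100 uM, 0.5% DMSO). EGF mRNA was quantified by qRT-PCR, normalized to ACTB, GAPDH, POLR2A.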

[11] = read-out: Early growth response protein 1 (EGR1) transcription factor, EGR1 (gene 1958); experiment: LTEA_HepaRG_EGR1: Life Technologies and Expression Analysis (LTEA) Assay for Early growth response protein 1 (EGR1) transcription factor using HepaRG (AID 2283490)
Procedure, shortened: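 EGR1 expression change in human HepaRG after 48 h chemical exposure, assessed by housekeeping-normalized qRT-PCR; concentration-response up to 100 uM, fitted in both directions against DMSO controls.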

[12] = read-out: Ezrin (EZR), EZR (gene 7430); experiment: LTEA_HepaRG_EZR: Life Technologies and Expression Analysis (LTEA) Assay for Ezrin (EZR) using HepaRG (AID 2283491)
Procedure, shortened: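 Gain or loss of EZR mRNA is scored relative to 0.5% DMSO in human HepaRG cultures treated 48 h with test chemicals in duplicate, eight half-log concentrations from 100 uM.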

[13] = read-out: Cytochrome P450 3A7 (Homo sapiens) (UniProt P24462); experiment: LTEA_HepaRG_CYP3A7: Life Technologies and Expression Analysis (LTEA) Assay for CYP3A7 using HepaRG (AID 2283492)
Procedure, shortened: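 HepaRG cells plated 48 h, then dosed in serum-free induction medium for 48 h at 8 concentrations (top 100 uM, half-log steps, 0.5% DMSO). CYP3A7 mRNA by qRT-PCR, normalised to ACTB/GAPDH/POLR2A; bidirectional fit versus DMSO.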

[14] = read-out: CYP3A5 (gene 1577); experiment: LTEA_HepaRG_CYP3A5: Life Technologies and Expression Analysis (LTEA) Assay for CYP3A5 using HepaRG (AID 2283493)
Procedure, shortened: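 mRNA levels were quantified by qRT-PCR on Fluidigm arrays and normalized to three housekeeping genes. Differentiated HepaRG cells received 48 h exposure (top 100 uM, half-log steps, 0.5% DMSO vehicle, duplicate); bidirectional fitting versus DMSO.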

[15] = read-out: Fatty Acid-Binding Protein 1 (FABP1), FABP1 (gene 2168); experiment: LTEA_HepaRG_FABP1: Life Technologies and Expression Analysis (LTEA) Assay for Fatty Acid-Binding Protein 1 (FABP1) using HepaRG (AID 2283494)
Procedure, shortened: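 Values reflect bidirectional concentration-response fitting of FABP1 mRNA change against 0.5% DMSO controls. Human HepaRG cultures received eight half-log doses (top 100 uM) for 48 h; expression quantified by TaqMan qRT-PCR with housekeeping-gene normalization.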

[16] = read-out: Cytochrome P450 4A22 (Homo sapiens) (UniProt Q5TCH4); experiment: LTEA_HepaRG_CYP4A22: Life Technologies and Expression Analysis (LTEA) Assay for Cytochrome P450 4A22 (CYP4A22) using HepaRG (AID 2283495)
Procedure, shortened: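 qRT-PCR of CYP4A22 mRNA (Fluidigm TaqMan, normalized to three housekeeping genes) after 48 h chemical exposure of HepaRG cells; 8-point half-log series, top 100 uM, 0.5% DMSO vehicle. Bidirectional curve fitting vs DMSO baseline.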

[17] = read-out: Cytochrome P450 7A1 (Homo sapiens) (UniProt P22680); experiment: LTEA_HepaRG_CYP7A1: Life Technologies and Expression Analysis (LTEA) Assay for Cytochrome P450 7A1 (CYP7A1) using HepaRG (AID 2283496)
Procedure, shortened: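 HepaRG, 48 h exposure, 8-pt half-log series from 100 uM, 0.5% DMSO vehicle, duplicates. Readout: TaqMan qRT-PCR mRNA vs three housekeeping genes; bidirectional curve fit against DMSO baseline.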

[18] = read-out: Glutathione S-Transferase (GSTA2), GSTA2 (gene 2939); experiment: LTEA_HepaRG_GSTA2: Life Technologies and Expression Analysis (LTEA) Assay for Glutathione S-Transferase (GSTA2) using HepaRG (AID 2283497)
Procedure, shortened: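 Oxidative-stress marker GSTA2 is quantified by TaqMan qRT-PCR in HepaRG cultures treated 48 h across an eight-point range to 100 uM. Expression is normalized to endogenous controls and compared with 0.5% DMSO vehicle.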

[19] = read-out: Cytochrome P450 2C19 (Homo sapiens) (UniProt P33261); experiment: LTEA_HepaRG_CYP2C19: Life Technologies and Expression Analysis (LTEA) Assay for CYP2C19 using HepaRG (AID 2283482)
Procedure, shortened: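 Differentiated human HepaRG cells were exposed for 48 h in serum-free induction medium to 8 concentrations (top 100 uM, half-log steps, 0.5% DMSO). CYP2C19 mRNA was measured by qRT-PCR, normalized to ACTB/GAPDH/POLR2A, and fitted bidirectionally against DMSO.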

[20] = read-out: CYP4A11 (gene 1579); experiment: LTEA_HepaRG_CYP4A11: Life Technologies and Expression Analysis (LTEA) Assay for CYP4A11 using HepaRG (AID 2283486)
Procedure, shortened: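 Differentiated HepaRG cells, serum-free induction medium, exposed 48 h in duplicate to 8-point half-log series from 100 uM in 0.5% DMSO. CYP4A11 mRNA measured by qRT-PCR, normalized to ACTB, GAPDH, POLR2A; bidirectional fit versus DMSO.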

Measured: AC50

Chain of Cytochrome P450 3A7 (Homo sapiens) (P24462 whole entry, looked up): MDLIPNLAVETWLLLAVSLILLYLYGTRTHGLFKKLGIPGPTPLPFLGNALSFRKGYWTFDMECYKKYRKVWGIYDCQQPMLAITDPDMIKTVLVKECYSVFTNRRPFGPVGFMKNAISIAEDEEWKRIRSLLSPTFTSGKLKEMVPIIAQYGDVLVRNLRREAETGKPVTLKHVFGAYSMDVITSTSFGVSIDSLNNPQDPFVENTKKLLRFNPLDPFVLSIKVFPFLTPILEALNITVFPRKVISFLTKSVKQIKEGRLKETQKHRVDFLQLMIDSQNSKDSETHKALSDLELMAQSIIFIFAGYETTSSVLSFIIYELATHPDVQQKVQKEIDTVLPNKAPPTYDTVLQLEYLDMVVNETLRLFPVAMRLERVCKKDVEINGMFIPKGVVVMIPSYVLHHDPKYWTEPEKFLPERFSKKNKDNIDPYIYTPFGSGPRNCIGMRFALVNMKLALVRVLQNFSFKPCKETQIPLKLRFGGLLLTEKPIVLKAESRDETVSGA
Chain of Cytochrome P450 3A4 (Homo sapiens) (P08684 whole entry, looked up): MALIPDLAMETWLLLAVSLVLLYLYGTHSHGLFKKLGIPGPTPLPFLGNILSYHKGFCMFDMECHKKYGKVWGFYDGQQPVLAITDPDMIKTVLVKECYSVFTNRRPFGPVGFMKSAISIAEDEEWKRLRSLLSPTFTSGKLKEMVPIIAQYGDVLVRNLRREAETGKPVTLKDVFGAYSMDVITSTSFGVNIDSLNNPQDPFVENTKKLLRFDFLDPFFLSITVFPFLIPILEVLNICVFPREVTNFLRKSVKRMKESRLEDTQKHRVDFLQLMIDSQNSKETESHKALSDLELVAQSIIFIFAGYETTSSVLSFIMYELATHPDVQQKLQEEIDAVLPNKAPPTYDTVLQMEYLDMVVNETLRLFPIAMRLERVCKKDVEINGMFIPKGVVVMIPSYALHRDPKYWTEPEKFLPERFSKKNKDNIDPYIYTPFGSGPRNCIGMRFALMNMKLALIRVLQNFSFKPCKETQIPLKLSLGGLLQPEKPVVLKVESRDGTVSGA
Chain of Cytochrome P450 2C19 (Homo sapiens) (P33261 whole entry, looked up): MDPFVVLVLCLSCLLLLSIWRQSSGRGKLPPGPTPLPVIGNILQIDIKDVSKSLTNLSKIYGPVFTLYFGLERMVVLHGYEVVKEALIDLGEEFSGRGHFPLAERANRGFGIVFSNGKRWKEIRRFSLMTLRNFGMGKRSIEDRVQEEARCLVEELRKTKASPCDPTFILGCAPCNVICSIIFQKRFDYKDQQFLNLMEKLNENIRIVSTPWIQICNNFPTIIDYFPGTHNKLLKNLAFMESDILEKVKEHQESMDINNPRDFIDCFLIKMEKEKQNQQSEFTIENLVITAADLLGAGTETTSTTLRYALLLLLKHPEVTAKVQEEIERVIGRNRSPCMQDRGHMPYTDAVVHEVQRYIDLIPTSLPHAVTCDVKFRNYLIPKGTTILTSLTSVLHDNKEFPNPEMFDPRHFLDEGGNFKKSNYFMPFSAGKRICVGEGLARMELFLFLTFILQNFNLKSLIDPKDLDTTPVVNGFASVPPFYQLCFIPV

CCOC(=O)CC(O)(CC(=O)OCC)C(=O)OCC
not listed: [19] | [20]
inactive: all other assays above

CC[C@H](c1ccc(O)cc1)[C@@H](CC)c1ccc(O)cc1
inactive: [3] | [5] | [6] | [9] | [10] | [13] | [16]
active: [1] 83.4 µM | [4] 79.4 µM | [19] 80.3 µM | [7] 87.9 µM | [12] 88.4 µM | [14] 70.3 µM | [15] 80.7 µM | [17] 78.8 µM | [18] 87.3 µM

CCCCCCC(=O)O
not listed: [2] | [19]
inactive: all other assays above

CC(C)(C)CC(C)(C)c1ccc(O)c(-n2nc3ccccc3n2)c1
active: [4] 13.1 µM | [7] 58.2 µM | [10] 50 µM | [15] 50 µM | [16] 50 µM | [17] 50 µM
not listed: [2] | [8] | [11] | [19] | [20]
inactive: all other assays above
